Laboratory results: PubChem BioAssay (NCATS)
Inconclusive results are not listed. A call without a number means that no potency is given here. Values without a mark were called inactive. Active and inactive are the calls of the source. Calls follow the shape of the dose curve; as a rule, active = well fitted curve in the direction sought with a large enough effect; inconclusive = small, poorly fitted or top-dose-only effect, or another doubt; inactive = no such curve, though single readings can be large; an effect the other way counts as inactive or inconclusive. Where a SMILES comes first, the peptide text is derived from it. Bridges are numbered along the chain shown (N, C = ends). [ ]: non-standard residue; d: D form. The star is where a group is joined. X2 = CC[C@H](C)CCCCC(=O)*; Dab = NCC[C@H](N)C(=O)O

Tests used:
[1] = P-glycoprotein substrates identified in KB-3-1 adenocarcinoma cell line, qHTS therapeutic library screen (AID 1346986); also: nearly all actives have a fitted effect of over 60% in size;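 also: potency is for cytotoxicity meaning loss of cell viability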
Method in brief: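 KB-3-1 parental cells and P-gp-overexpressing KB-8-5-11 (colchicine omitted during assay) plated at 500 cells/well, dosed in dose-response, incubated 72 h at 37 degree C. CellTiter-Glo luminescence read; KB-8-5-11 also tested with tariquidar.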

[2] = P-glycoprotein substrates identified in KB-8-5-11 adenocarcinoma cell line, qHTS therapeutic library screen (AID 1346987); also: nearly all actives have a fitted effect of over 65% in size; as to activity change, negative = cytotoxicity: series mostly up to about 44 µM
Method in brief: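 KB-8-5-11: colchicine-selected sub-line of KB-3-1 over-expressing P-gp; assay medium lacked colchicine. 72 h drug exposure at 37 degree C, CellTiter-Glo.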
Potency is read from the fitted curve at half-maximal effect.

## CC(=O)OC1C(O)CC2(C)C(CCC3(C)C2CC=C2C4C5(CCC(CO[C@@H]6O[C@H](CO)[C@@H](O)[C@H](O)[C@H]6O)(OC5=O)C4(C)O)C(O)CC23C)C1(C)C (some centres not stated)
[1]
  Potency: inactive
[2]
  Potency: inactive

## C=C1C(=O)OC[C@@H]1C/C=C(\C)CC1CC(C)C(=O)O1 (some centres not stated)
[1]
  Potency: inactive
[2]
  Potency: inactive

## C=C(C)C(=O)O[C@H]1[C@H]2C(=C)C(=O)O[C@@H]2/C=C(\CO)CC/C=C(/C=O)[C@@H]1O
[1]
  Potency: inactive
[2]
  Potency: inactive

## Cc1cn2cc(C(=O)N(C)CCO)cc(NC3CCOc4cccc(C)c43)c2n1 (configuration not stated)
[1]
  Potency: inactive
[2]
  Potency: inactive

## CCN1CCN(Cc2ccc(NC(=O)c3ccc(C)c(Oc4ccnc5[nH]ccc45)c3)cc2C(F)(F)F)CC1
[1]
  Potency: 16.4 µM (active)
[2]
  Potency: 10.1 µM (active)

## CCNC(=O)C#Cc1ccc2c(C(=Nc3ccc(CN(C)C)cc3)c3ccccc3)c(O)[nH]c2c1
[1]
  Potency: 0.0517 µM (active)
[2]
  Potency: 0.651 µM (active)

## N#Cc1ccnc(Nc2cc(C3CCN(C4COC4)CC3)cc(N3CCC(F)(F)C3)n2)c1
[1]
  Potency: 6.51 µM (active)
[2]
  Potency: 16.4 µM (active)

## C=CC(=O)N1CC(N2CCN(C(=O)CNc3cc(C4CC4)c(Cl)cc3O)CC2)C1
[1]
  Potency: inactive
[2]
  Potency: inactive

## C=C1C(=O)O[C@@H]2/C=C(\C)CC/C=C(/C=O)[C@H](OC)[C@@H](OC(=O)C(C)C)[C@@H]12
[1]
  Potency: inactive
[2]
  Potency: inactive

## CN(C)c1cccc(Oc2cnc(Nc3cccc(O)c3)nc2)c1
[1]
  Potency: inactive
[2]
  Potency: inactive

## C=C1C(=O)OC2CC(C)C(CCC(C)O)=CCC12 (configuration not stated)
[1]
  Potency: inactive
[2]
  Potency: inactive

## CN1c2c(nc(N)[nH]c2=O)NC[C@@H]1CNc1ccc(C(=O)N[C@@H](CCC(=O)O)C(=O)O)cc1
[1]
  Potency: inactive
[2]
  Potency: inactive

## COc1cc(C(C)=O)c(OC)c2c1OC(C)(C)C=C2
[1]
  Potency: inactive
[2]
  Potency: inactive

## COc1ccc(S(=O)(=O)N2CCC[C@H]2C(=O)Nc2cc(C)cc(C)c2)cc1
[1]
  Potency: inactive
[2]
  Potency: inactive

## CC(C)n1nc(C#Cc2ccccc2)c2c(N)ncnc21
[1]
  Potency: 14.6 µM (active)
[2]
  Potency: 16.4 µM (active)

## C=C1C(=O)O[C@@H]2/C=C(\CO)CC/C=C(\CO)[C@H](OC(C)=O)C(OC(=O)C(C)CC)C12 (some centres not stated)
[1]
  Potency: inactive
[2]
  Potency: inactive

## COc1ccc2[nH]c(=O)c3c(c2c1)OC(C)(C)C=C3
[1]
  Potency: inactive
[2]
  Potency: inactive

## CC(CCC1(O)OC2CC3C4CC=C5C[C@@H](O[C@@H]6O[C@H](CO)[C@@H](O[C@@H]7O[C@@H](C)[C@H](O)[C@@H](O)[C@H]7O)[C@H](O)[C@H]6O[C@@H]6O[C@@H](C)[C@H](O)[C@@H](O)[C@H]6O)CC[C@]5(C)C4CC[C@]3(C)[C@@]2(O)[C@@H]1C)CO[C@@H]1O[C@H](CO)[C@@H](O)[C@H](O)[C@H]1O (some centres not stated)
[1]
  outcome: inactive [at 9.29 µM]
[2]
  activity change, negative = cytotoxicity: -2.5% [at 9.29 µM]

## CC#CCn1c(N2CCCC(N)C2)nc2c1c(=O)n(Cc1nc(C)c3ccccc3n1)c(=O)n2C (configuration not stated)
[1]
  Potency: inactive
[2]
  Potency: inactive

## CC1(CO)CC(O)[C@]2(C(=O)O)CCC34CC3(C=CC3[C@]5(C)C(CC[C@]34C)C(C)(CO)[C@@H](O)[C@H](O)[C@@H]5O)C2C1 (some centres not stated)
[1]
  Potency: inactive
[2]
  Potency: inactive

## O=C(Cc1c(F)cccc1F)Nc1cc(OCc2ccc(Cl)cc2)ccn1
[1]
  Potency: inactive
[2]
  Potency: inactive

## C=C1C(=O)O[C@@H]2[C@H]1CCC(C)=C(CCC(=O)O)[C@@]2(C)O
[1]
  Potency: inactive
[2]
  Potency: inactive

## CCN(CC)C(=O)c1ccc(Nc2nc(OCC3CCCCC3)c3[nH]cnc3n2)cc1
[2]
  Potency: 18.4 µM (active)

## CS(=O)(=O)OCCCNCCCOS(C)(=O)=O
[2]
  Potency: inactive

## COc1ccc(Cl)c(Nc2ncnc3cc(OCC4CCN(C)CC4)c(OC)cc23)c1
[2]
  Potency: inactive

## CC[C@H](C)CCCCC(=O)N[C@@H](CCN)C(=O)N[C@H](C(=O)N[C@@H](CCN)C(=O)N[C@H]1CCNC(=O)[C@H]([C@@H](C)O)NC(=O)[C@H](CCN)NC(=O)[C@H](CCN)NC(=O)[C@H](CC(C)C)NC(=O)[C@@H](CC(C)C)NC(=O)[C@H](CCN)NC1=O)[C@@H](C)O (X2-[Dab]T[Dab][Dab][Dab][dL]L[Dab][Dab]T; lactam 4-C)
[2]
  Potency: inactive

## COc1ccc2nc3n[nH]c(C)c3c(NCCOCCO)c2c1
[2]
  Potency: inactive

## O=C(NC1CCN(CCCCC2(C(=O)NCC(F)(F)F)c3ccccc3-c3ccccc32)CC1)c1ccccc1-c1ccc(C(F)(F)F)cc1
[2]
  Potency: 20.6 µM (active)

## CC(C)(C)c1ccc2c(c1)CC[C@H]2NC(=O)Nc1cccc2[nH]ncc12
[2]
  Potency: inactive

## COc1cc(C(=O)NCC2(N(C)C)CCCC2)cc(OC)c1OCc1ccccc1
[2]
  Potency: inactive

## C=CS(=O)(=O)NC1CCN(C(=O)CNc2cc(I)c(Cl)cc2OC)CC1
[2]
  Potency: 14.6 µM (active)

## C[C@H](CN(C)C)Oc1nc(Nc2cc3cccc(Cl)c3cn2)cnc1C#N
[2]
  Potency: 2.91 µM (active)

## CCOC(=O)c1cnc2ccc(-c3cncc(NS(=O)(=O)c4ccccc4)c3)cn12
[2]
  Potency: 4.11 µM (active)

## CCc1cc(C(N)=O)ccc1-n1nc(C(C)C)c2c(-n3cnc(-c4cnn(C)c4)c3)ccnc21
[2]
  Potency: 3.66 µM (active)

## CC(C)(C)C1CCN(C(=O)n2ncc(C(O)(c3ccccc3)c3ccccc3)n2)CC1
[2]
  Potency: 20.6 µM (active)

## COC(=O)c1ccc2c(c1)[nH]c1ncnc(NCCCN3CCCCC3)c12
[2]
  Potency: inactive

## CCCCOC(=O)C(=O)Nc1cccc(-c2nn[nH]n2)c1
[2]
  Potency: inactive

## C=C1/C(=C/C=C2\CCC[C@]3(C)[C@@H]([C@H](C)/C=C/[C@H](O)C4CC4)CC[C@@H]23)C[C@@H](O)C[C@@H]1O
[2]
  Potency: inactive

## N#Cc1ccc(COC[C@H]2O[C@@H](n3c(NCc4ccc(Cl)c(Cl)c4)nc4c(N)ncnc43)[C@H](O)[C@@H]2O)cc1
[2]
  Potency: inactive

## CCCCCCCCCCCCCCCCCC(=O)OCCO
[2]
  Potency: inactive

## CC1(C)CCCC2(C)C1C(=O)C=C(C(=O)O)C2(O)C(=O)O (configuration not stated)
[2]
  Potency: inactive

## CN(C)CCOC(C)(c1ccccc1)c1ccc(Cl)cc1 (configuration not stated)
[2]
  Potency: 16.4 µM (active)

## COc1cc(C#N)ccc1S(=O)(=O)Nc1ccc2c(c1)cc(C)c(=O)n2C
[2]
  Potency: inactive

## Cc1nc2c(C(F)(F)F)cccc2nc1-c1ccc(-c2cccc(S(C)(=O)=O)c2)cc1
[2]
  Potency: inactive

## CC[C@@H](C)[C@@H]1OC2(C=C[C@H]1C)C[C@@H]1C[C@H](C/C=C(\C)[C@H](O[C@H]3C[C@H](OC)[C@H](O[C@H]4C[C@H](OC)[C@H](NC(C)=O)[C@H](C)O4)[C@H](C)O3)[C@H](C)/C=C/C=C3\CO[C@H]4[C@H](O)C(C)=C[C@@H](C(=O)O1)[C@@]34O)O2 (some centres not stated)
[2]
  Potency: 10.1 µM (active)

## Cc1cc(NC(=O)c2cccc(NC(=O)/C=C/CN(C)C)c2)ccc1Nc1nccc(-c2cccnc2)n1
[2]
  Potency: inactive

## CSCC[C@H](NC(=O)[C@H](Cc1ccc(OS(=O)(=O)O)cc1)NC(=O)[C@@H](N)CC(=O)O)C(=O)NCC(=O)N[C@@H](Cc1c[nH]c2ccccc12)C(=O)N[C@@H](CCSC)C(=O)N[C@@H](CC(=O)O)C(=O)N[C@@H](Cc1ccccc1)C(N)=O
[2]
  Potency: inactive

## Cn1cc(-c2ccc(F)c(C(F)(F)F)c2)nc1C1CCN(c2ncnc3[nH]ncc23)CC1
[2]
  Potency: inactive

## C[C@@]12C(=O)N(c3ccc(C(=O)Nc4cccc5cccnc45)cc3)C(=O)[C@@H]1[C@@H]1C=C[C@H]2C1
[2]
  Potency: inactive

## CNc1cccc(CCOc2ccc3c(c2)CN(CC(F)(F)F)C(=O)[C@H](CC(=O)O)C3)n1
[2]
  Potency: inactive

## C/C=C(/C)C(=O)OC1CC(C)(C)CC2C3=CCC4C5(C)CCC(O[C@@H]6O[C@H](C(=O)O)[C@@H](O)[C@H](O)[C@H]6O[C@@H]6O[C@H](CO)[C@H](O)[C@H](O[C@@H]7OC[C@H](O)[C@H](O)[C@H]7O[C@@H]7O[C@H](CO)[C@@H](O)[C@H](O)[C@H]7O)[C@H]6O)C(C)(C)C5CCC4(C)C3(C)C(O)C(O)C12CO (some centres not stated)
[2]
  activity change, negative = cytotoxicity: -17.3% [at 9.29 µM]

## COc1cc(-c2nc(N[C@H](CO)Cc3ccccc3)ccc2C(=O)NCCOc2ccccc2)cc(OC)c1OC
[2]
  Potency: inactive

## OC1(CN2CCC(COc3noc4cccc(O[C@@H]5CCOC5)c34)CC2)CCOCC1
[2]
  Potency: inactive

## N#CC(CCCN1CCC(O)(c2ccc(Cl)cc2)CC1)(c1ccccc1)c1ccccc1
[2]
  Potency: 20.6 µM (active)

## C/C(=C\CCC(C)C1=CCC2(C)OC3=C(CC12)C(=O)C(O)CC3)CO (configuration not stated)
[2]
  Potency: inactive

## Cc1ccc(C)c(NC(=O)[C@@H]2CCCN2S(=O)(=O)c2cccc3cccnc23)c1
[2]
  Potency: inactive

## CCC(=O)O
[2]
  Potency: inactive

## COC(=O)CC1OC(C)C2=C(O)c3c(O)cccc3C(=O)C23OC13 (configuration not stated)
[2]
  Potency: 10.1 µM (active)

## COc1c2c(c(C)c3c1C(=O)OC3)O[C@@]1(C)C[C@@H](OC(C)=O)[C@]34O[C@](OC)(CC[C@]3(C)[C@H]1C2)OC4(C)C
[2]
  Potency: inactive

## CCc1c(Cl)c(O)c(Cl)c(O)c1C(=O)O[C@H]1[C@H](O)[C@H](OC)[C@H](OC/C2=C\C=C\C[C@H](O)/C(C)=C\[C@H](CC)[C@@H](O[C@@H]3OC(C)(C)[C@@H](OC(=O)C(C)C)[C@H](O)[C@@H]3O)/C(C)=C/C(C)=C/C[C@@H]([C@@H](C)O)OC2=O)O[C@@H]1C
[2]
  Potency: inactive

## CC(C)(C)c1ccc(C(=O)Nc2cn3cc(-n4ccnc4)ccc3n2)cc1
[2]
  Potency: inactive

## C=C1C(=O)O[C@@H]2C=C(COC(C)=O)CC/C=C(\CO)CC[C@@H]12
[2]
  Potency: inactive

## CN(C)CCn1cc(-c2ccc(F)cc2)c(-n2cccc2)n1
[2]
  Potency: inactive

## CC(C)=CCCC1(C)C2CCC1(C)C(O)C2 (configuration not stated)
[2]
  Potency: inactive

## Cc1ccc(C)c(-c2cc(C(F)(F)F)nn2-c2ccc(S(N)(=O)=O)cc2)c1
[2]
  Potency: 23.1 µM (active)
